Laboratory results published in PubChem BioAssay (NCATS).
Inconclusive results are not listed. Unless noted, calls come from the whole dose curve; as a rule, active = well fitted curve in either direction with a large enough effect (not every such curve was filed as active); inconclusive = small, poorly fitted or top-dose-only effect, or another doubt; inactive = flat fitted curve, though single readings scatter.

Tests used:
[1] = AP1 Signaling Pathway (AID 357); settings: ME-180 AP-1-bla reporter, EGF-induced, beta-lactamase ratio, 5 h; at 17.2 µM (top of the series) unless noted; note: % is set by controls: 0 for no effect and ±100 for the full control effect
How it was run: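 In this screen, ME-180 cells in Opti-MEM with 0.5% dialyzed FBS received EC50 EGF and compound titrations for 5 h. AP-1 reporter beta-lactamase was detected via CCF4 ratio, giving AC50 for positive and negative modulators.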

[2] = NFAT Signaling Pathway (AID 444); settings: Jurkat NFAT-bla M1, carbachol, beta-lactamase ratio, 5 h; at 17.2 µM (top of the series) unless noted;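 note: carbachol stimulus at about its EC50 of 1 µM final; % is set by controls: 0 for no effect and ±100 for the full control effect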
How it was run: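 Read-out: CCF4 FRET ratio (460 nm/530 nm) after 1 h RT dye loading, used for %activity and AC50 from titration series. Cells: Jurkat NFAT-β-lactamase/M1 line, treated with compound plus 1 uM carbachol for 5 h, 37 °C.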

[3] = Stat Signaling Pathway (AID 446); settings: ME-180 SIE beta-lactamase reporter, IL-6 stimulated, 5 h; at 17.2 µM (top of the series) unless noted;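 note: ME-180 cervical cancer cells given 40 pM IL-6 alongside compound; SIE-controlled beta-lactamase reporter measured as 460/530 nm FRET emission ratio; % is set by controls: 0 for no effect and ±100 for the full control effect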
How it was run: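 Reporter line: ME-180 cervical carcinoma, SIE-beta-lactamase. Treatment: compound with 40 pM IL-6, 5 hrs, 37 C, in low-serum OPTI-MEM with 10 mM HEPES pH 7.3. Detection: 460/530 nm fluorescence.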

[4] = molecular target: Glucocorticoid receptor (Homo sapiens) (UniProt P04150); assay: GR-GFP Redistribution (AID 450;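 active = compounds whose dose series gives a full or clear partial fitted curve of increased nuclear translocation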; note: potency is the fitted concentration of half-maximal effect)
Glucocorticoid receptor (Homo sapiens), sequence (P04150 whole entry, looked up): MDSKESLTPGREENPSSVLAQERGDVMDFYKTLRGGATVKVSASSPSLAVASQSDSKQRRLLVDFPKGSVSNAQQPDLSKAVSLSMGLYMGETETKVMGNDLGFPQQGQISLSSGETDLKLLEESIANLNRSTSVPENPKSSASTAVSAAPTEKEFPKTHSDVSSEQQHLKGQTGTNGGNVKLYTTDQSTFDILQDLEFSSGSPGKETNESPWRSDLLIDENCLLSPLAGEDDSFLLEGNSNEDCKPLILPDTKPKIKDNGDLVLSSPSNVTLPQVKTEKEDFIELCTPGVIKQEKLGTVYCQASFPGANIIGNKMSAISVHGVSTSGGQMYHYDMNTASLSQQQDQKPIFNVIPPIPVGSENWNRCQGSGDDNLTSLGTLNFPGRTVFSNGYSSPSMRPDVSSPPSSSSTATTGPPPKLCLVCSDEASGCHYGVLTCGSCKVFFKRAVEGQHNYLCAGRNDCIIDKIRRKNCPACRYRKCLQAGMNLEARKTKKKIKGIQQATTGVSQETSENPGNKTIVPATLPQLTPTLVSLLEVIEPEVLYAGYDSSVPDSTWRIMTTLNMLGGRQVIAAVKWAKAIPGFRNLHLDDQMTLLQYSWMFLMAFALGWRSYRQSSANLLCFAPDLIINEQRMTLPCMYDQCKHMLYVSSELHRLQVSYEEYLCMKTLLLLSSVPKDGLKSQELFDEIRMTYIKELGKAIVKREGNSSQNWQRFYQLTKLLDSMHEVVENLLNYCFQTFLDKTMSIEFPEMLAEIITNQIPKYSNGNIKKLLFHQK

CCOC(=O)C1CCCN(c2nc3ccccc3nc2C(C#N)C(=O)OCCOC)C1 (centres undefined)
inactive: activity change, negative = inhibition [1] -28.5% | activity change, negative = inhibition [2] -3.48% | activity, negative = inhibition [3] -2.06% | Potency [4] > 20.6 µM

CCN(CC)C(=O)CSC1=C(C#N)C(c2ccco2)C(C(=O)OCCOC)=C(C)N1 (centres undefined)
inactive: activity change, negative = inhibition [1] -10.6% | activity change, negative = inhibition [2] -0.498% | activity, negative = inhibition [3] 2.75% | Potency [4] > 20.6 µM

Cc1c2c([n+]3n1CCC3)CC(C)(C)CC2=O
inactive: activity change, negative = inhibition [1] 8.99% | activity change, negative = inhibition [2] -9.27% | activity, negative = inhibition [3] 11.2% | Potency [4] > 20.6 µM

CCOP(=O)(c1ccccc1)C1(C#N)CCCC1 (centres undefined)
inactive: activity change, negative = inhibition [1] 8.95% | activity change, negative = inhibition [2] 7.44% | activity, negative = inhibition [3] 7.92% | Potency [4] > 20.6 µM

CCOP(=O)(c1ccccc1)c1nc(-c2ccc(F)cc2)oc1N1CCCCC1 (centres undefined)
inactive: activity change, negative = inhibition [1] -11.9% | activity change, negative = inhibition [2] 3.09% | activity, negative = inhibition [3] 4.79% | Potency [4] > 20.6 µM

CCSc1nnc(N(CCC#N)CCC#N)s1
inactive: activity change, negative = inhibition [1] 8.14% | activity change, negative = inhibition [2] -7.48% | activity, negative = inhibition [3] -1.67% | Potency [4] > 20.6 µM

CCOc1c(C)cc2[nH]c(CCC(=O)O)nc2c1C
inactive: activity change, negative = inhibition [1] 7.73% | activity change, negative = inhibition [2] -1.66% | activity, negative = inhibition [3] 7.03% | Potency [4] > 20.6 µM

CC1(C)CNC(=O)c2sc(N3CCOCC3)nc2C1
inactive: activity change, negative = inhibition [1] -10.8% | activity change, negative = inhibition [2] 26.7% | activity, negative = inhibition [3] 3.19% | Potency [4] > 20.6 µM

N#Cc1c(SCC(=O)O)nc(N2CCCCC2)c2c1CCCC2
inactive: activity change, negative = inhibition [1] 6.2% | activity change, negative = inhibition [2] 10.4% | activity, negative = inhibition [3] -7.23% | Potency [4] > 20.6 µM

c1ccc(-c2nnc3n2N=C(c2ccc4c(c2)OCO4)CS3)nc1
inactive: activity change, negative = inhibition [1] 2.99% | activity change, negative = inhibition [2] 19.9% | activity, negative = inhibition [3] -6.24% | Potency [4] > 20.6 µM

CCOc1ccccc1C(=O)NCCCCCC(=O)O
inactive: activity change, negative = inhibition [1] -1.91% | activity change, negative = inhibition [2] 2.57% | activity, negative = inhibition [3] 6.07% | Potency [4] > 20.6 µM

O=C(O)CCCCCN1C(=O)CCC1=O
inactive: activity change, negative = inhibition [1] 13.2% | activity change, negative = inhibition [2] 23.1% | activity, negative = inhibition [3] 5.29% | Potency [4] > 20.6 µM

COc1cccc(Cn2c(NCc3ccco3)nc3c2c(=O)n(C)c(=O)n3C)c1
inactive: activity change, negative = inhibition [1] -11% | activity change, negative = inhibition [2] -5% | activity, negative = inhibition [3] -24.4% | Potency [4] > 20.6 µM

Cc1cc(C)cc(CC2CC(=O)N(c3cc(C)on3)C2=O)c1 (centres undefined)
inactive: activity change, negative = inhibition [1] -8.62% | activity change, negative = inhibition [2] -3.65% | activity, negative = inhibition [3] -12.9% | Potency [4] > 20.6 µM

OCCN=C(c1ccccc1)C12CN3CN(CN(C3)C1)C2
inactive: activity change, negative = inhibition [1] 6.77% | activity change, negative = inhibition [2] -21.4% | activity, negative = inhibition [3] 3.31% | Potency [4] > 20.6 µM

CCOc1cccc(-c2nnc3sc(-c4cccs4)nn23)c1
inactive: activity change, negative = inhibition [1] -12.6% | activity change, negative = inhibition [2] -10.8% | activity, negative = inhibition [3] 5.52% | Potency [4] > 20.6 µM

COc1ccc(C2Nc3ccccc3C(=O)N2Cc2ccco2)cc1CN1C(=O)c2ccccc2C1=O (centres undefined)
inactive: activity change, negative = inhibition [1] -19.7% | activity change, negative = inhibition [2] -14.1% | activity, negative = inhibition [3] -19.4% | Potency [4] > 20.6 µM

CC(C)Cc1nc(NCCN2CCOCC2)c(C#N)c2c1COC(C)(C)C2
inactive: activity change, negative = inhibition [1] -8.99% | activity change, negative = inhibition [2] -9.59% | activity, negative = inhibition [3] 19.2% | Potency [4] > 20.6 µM

O=C(NCC(F)(F)F)Nc1nnc(C(F)(F)F)s1
inactive: activity change, negative = inhibition [1] -9.88% | activity change, negative = inhibition [2] -2.8% | activity, negative = inhibition [3] -4.37% | Potency [4] > 20.6 µM

CC(=O)Nc1cccc(NC(=O)CSc2nc(C)c(C)c(C)c2C#N)c1
inactive: activity change, negative = inhibition [1] -13.8% | activity change, negative = inhibition [2] 8.76% | activity, negative = inhibition [3] -4.2% | Potency [4] > 20.6 µM

CCN(CC)CCN1C(=O)C(=O)/C(=C(/O)c2ccc(F)cc2)C1c1ccncc1 (centres undefined)
inactive: activity change, negative = inhibition [1] -7.07% | activity change, negative = inhibition [2] 17.1% | activity, negative = inhibition [3] 1.89% | Potency [4] > 20.6 µM

CC12CN3CC(C)(CN(C1)C3c1ccc(Cl)cc1Cl)C2O (centres undefined)
inactive: activity change, negative = inhibition [1] 3.94% | activity change, negative = inhibition [2] -12% | activity, negative = inhibition [3] 3.23% | Potency [4] > 20.6 µM

O/N=C/c1ccc(OCC(O)COc2ccc(/C=N/O)cc2)cc1
inactive: activity change, negative = inhibition [1] -15.3% | activity change, negative = inhibition [2] -1.17% | activity, negative = inhibition [3] 4.46% | Potency [4] > 20.6 µM

C1CNCCNCCNCCN1
inactive: activity change, negative = inhibition [1] -9.33% | activity change, negative = inhibition [2] 6.5% | activity, negative = inhibition [3] -0.788% | Potency [4] > 20.6 µM

CN(C)/C=C1\N=C(c2cccs2)OC1=O
inactive: activity change, negative = inhibition [1] 4.03% | activity change, negative = inhibition [2] 6.03% | activity, negative = inhibition [3] 13.9% | Potency [4] > 20.6 µM

CCCC1C(c2ccc(OC)cc2)C(C#N)(C#N)C2(C#N)CC1(N)NC2=O (centres undefined)
inactive: activity change, negative = inhibition [1] 7.74% | activity change, negative = inhibition [2] -5.15% | activity, negative = inhibition [3] -5.79% | Potency [4] > 20.6 µM

COc1cccc(C2/C(=C(/O)c3cnn(-c4ccccc4)c3C)C(=O)C(=O)N2CCN(C)C)c1OC (centres undefined)
inactive: activity change, negative = inhibition [1] -4.08% | activity change, negative = inhibition [2] 5.52% | activity, negative = inhibition [3] 3.83% | Potency [4] > 20.6 µM

CSc1nc(N)nc(SCC(=O)CC(=O)OC(C)C)c1C#N
inactive: activity change, negative = inhibition [1] -2.75% | activity change, negative = inhibition [2] 5.87% | activity, negative = inhibition [3] -1.28% | Potency [4] > 20.6 µM

CC1CCc2cc(F)cc3c(O)c(C(=O)NCC4CCCO4)c(=O)n1c23 (centres undefined)
inactive: activity change, negative = inhibition [1] -6.28% | activity change, negative = inhibition [2] -19.9% | activity, negative = inhibition [3] 1.8% | Potency [4] > 20.6 µM

CC1(C)CC(=O)C2=C(C1)OC(N)=C(C#N)[C@@]21C(=O)N(CC(N)=O)c2ccccc21
inactive: activity change, negative = inhibition [1] 10.8% | activity change, negative = inhibition [2] 4.51% | activity, negative = inhibition [3] -18.4% | Potency [4] > 20.6 µM

O=C1CCC(=O)N1c1nc2n(n1)C(c1ccccc1)C=C(c1ccc(Br)cc1)N2 (centres undefined)
inactive: activity change, negative = inhibition [1] -22.1% | activity change, negative = inhibition [2] 3.81% | activity, negative = inhibition [3] -13.7% | Potency [4] > 20.6 µM

CCCCNC(=O)N1CCOCCOCCN(C(=O)NCCCC)CCOCCOCC1
inactive: activity change, negative = inhibition [1] 3.89% | activity change, negative = inhibition [2] 5.69% | activity, negative = inhibition [3] -1.16% | Potency [4] > 20.6 µM

COc1ccc(NC(=O)C2CSC3c4ccccc4C(=O)N23)cc1 (centres undefined)
inactive: activity change, negative = inhibition [1] -4.43% | activity change, negative = inhibition [2] -13% | activity, negative = inhibition [3] 4.23% | Potency [4] > 20.6 µM

COc1cccc(C2=CC(c3ccccc3)n3ncnc3N2)c1 (centres undefined)
inactive: activity change, negative = inhibition [1] -21.4% | activity change, negative = inhibition [2] -15.1% | activity, negative = inhibition [3] -5.76% | Potency [4] > 20.6 µM

Cc1cc(/C=N/n2cnnc2)c(C)n1-c1ccc2c(c1)OCO2
inactive: activity change, negative = inhibition [1] 9.26% | activity change, negative = inhibition [2] -13% | activity, negative = inhibition [3] -0.639% | Potency [4] > 20.6 µM

CCCC1Cc2c(sc3ncnc(N)c23)CO1 (centres undefined)
inactive: activity change, negative = inhibition [1] -16.4% | activity change, negative = inhibition [2] -5.16% | activity, negative = inhibition [3] -9.41% | Potency [4] > 20.6 µM

CC1CN(C2CCN(S(=O)(=O)c3ccccc3)CC2)CC(C)O1 (centres undefined)
inactive: activity change, negative = inhibition [1] 2.07% | activity change, negative = inhibition [2] -20.4% | activity, negative = inhibition [3] 2.46% | Potency [4] > 20.6 µM

Cc1c(C(Nc2ccccn2)c2ccccc2)c(=O)n(-c2ccccc2)n1C (centres undefined)
inactive: activity change, negative = inhibition [1] -3.17% | activity change, negative = inhibition [2] 2.74% | activity, negative = inhibition [3] 8.77% | Potency [4] > 20.6 µM

CCCCOc1ccccc1/C=c1/sc2nc(-c3oc4ccccc4c3C)nn2c1=O
inactive: activity change, negative = inhibition [1] 4.54% | activity change, negative = inhibition [2] -23.5% | activity, negative = inhibition [3] -12.5% | Potency [4] > 20.6 µM

COc1cccc(Cn2c(NCc3ccccn3)nc3c2c(=O)n(C)c(=O)n3C)c1
inactive: activity change, negative = inhibition [1] -10.2% | activity change, negative = inhibition [2] 7.02% | activity, negative = inhibition [3] -15.6% | Potency [4] > 20.6 µM

CCCc1cc(=O)oc2c(C)c(O)c(CN3CCCCC3)cc12
inactive: activity change, negative = inhibition [1] 6.18% | activity change, negative = inhibition [2] 19.5% | activity, negative = inhibition [3] 10.7% | Potency [4] > 20.6 µM

Cc1cc(=O)oc(C)c1C(=O)NCCC1=CCCCC1
inactive: activity change, negative = inhibition [1] 12.2% | activity change, negative = inhibition [2] -27.5% | activity, negative = inhibition [3] 2.06% | Potency [4] > 20.6 µM

COC(=O)CC1SC(=O)NC1=O (centres undefined)
inactive: activity change, negative = inhibition [1] 6.96% | activity change, negative = inhibition [2] 5.58% | activity, negative = inhibition [3] 7.23% | Potency [4] > 20.6 µM

CC(NC(=O)NCCCn1ccnc1)(C(F)(F)F)C(F)(F)F
inactive: activity change, negative = inhibition [1] 18.8% | activity change, negative = inhibition [2] -6.4% | activity, negative = inhibition [3] 5.85% | Potency [4] > 20.6 µM

C=C(C)CSC1=C(C#N)C(c2ccsc2)CC(=O)N1 (centres undefined)
inactive: activity change, negative = inhibition [1] -7.58% | activity change, negative = inhibition [2] -0.539% | activity, negative = inhibition [3] -1.45% | Potency [4] > 20.6 µM

Cc1ccc(CC2CC(=O)N(c3ccc4c(c3)OCCO4)C2=O)cc1 (centres undefined)
inactive: activity change, negative = inhibition [1] -5.59% | activity change, negative = inhibition [2] 4.5% | activity, negative = inhibition [3] 0.576% | Potency [4] > 20.6 µM
